Source: PubChem BioAssay (several laboratories)
EP2 modulator: modulators of human EP2 prostaglandin E2 receptor | 0.83% of 260,000 active | induction, % at 25 µM | AID 940 | EP2-expressing cells, cAMP HTRF FRET, PGE2 co-stimulation;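 active means compounds whose cAMP rise, as percent of the full-agonist control response, exceeds 60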;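 further: rat C6 glioma line stably carrying human EP2 under a CMV promoter; the protocol text gives 20 µM as final concentration; 100% = response of wells given 1 µM PGE2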
Target sequence (P43116 whole entry, looked up): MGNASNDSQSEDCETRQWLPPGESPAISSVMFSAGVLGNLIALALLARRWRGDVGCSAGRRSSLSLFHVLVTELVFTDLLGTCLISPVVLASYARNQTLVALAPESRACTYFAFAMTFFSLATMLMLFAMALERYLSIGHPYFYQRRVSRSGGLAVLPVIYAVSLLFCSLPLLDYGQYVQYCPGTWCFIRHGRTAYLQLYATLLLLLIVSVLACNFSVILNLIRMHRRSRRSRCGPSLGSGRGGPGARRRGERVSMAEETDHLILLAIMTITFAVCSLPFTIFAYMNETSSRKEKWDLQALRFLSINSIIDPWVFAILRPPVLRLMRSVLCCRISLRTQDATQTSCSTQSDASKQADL
Furin inh: human furin inhibition; purified furin, fluorogenic substrate cleavage; AID 463115; inhibition, % at 20 µM or 30 µM; P09958; 0.061% of 220,000 active; in the data active means inhibition above about 25%
HSV replic up: increases HSV replication in cells. HSV replication augmentation in cells, fold increase. maximum fold increase. 0.005% of 220,000 active. AID 1956; in the data active means maximum fold increase above about 1.5; inconclusive means no clear call, values can overlap the other calls; tested in PC3 cells
Pf gamet viab: inhibitors of late stage P. falciparum gametocyte viability | AID 743093 | P. falciparum stage V gametocytes, ATP luminescence, 24 h | 0.065% of 150,000 active | inhibition, % at 10.9 µM;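 active means inhibition above the mean plus 3 SD of compounds within the control limits, set per campaign, cut at about 38% in these data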;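 further: 0% = DMSO wells and 100% = medium only without gametocytes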
PGE2 EP2 inh: inhibitors of human EP2 prostaglandin E2 receptor. P43116. C6 glioma cells expressing human EP2, cAMP TR-FRET; cells stimulated with saturating PGE2. inhibition, % at 25 µM. 0.52% of 260,000 active. AID 1422;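 active means percent inhibition above 40 after rounding to a whole number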;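 further: rat C6 glioma host cells with rolipram phosphodiesterase inhibitor present; the protocol text gives 20 µM as final concentration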
* = called active by the depositor; i = inactive; ? = inconclusive; . = no result shown; + = active, no number; ! = not confirmed by another sample. Compounds with a hit are over-represented: about 1.4% of the library has one in this group of screens.

SMILES | EP2 modulator | Furin inh | HSV replic up | Pf gamet viab | PGE2 EP2 inh
CCc1cc2c(C)ccc(C)c2nc1SCC(=O)NNC(C)=O | 16.2 | . | . | . | 13.3
CCc1c(C)sc2nc(C)nc(SCC(=O)Nc3ccccc3OC)c12 | 66.2* | . | . | . | 8.8
O=C(NCc1ccco1)c1ccc(Cn2c(=O)c3ccccc3n(Cc3ccc(Cl)cc3)c2=O)cc1 | 21.4 | -9.4 | i | . | 12.7
COC(=O)C1=NN(c2ccc(C)cc2)C2(S1)SC(C(C)=O)=C(C)N2c1ccccc1 (centres undefined) | 63.1* | -1.1 | i | 27.8 | 7.5
CCc1ccc2[nH]c(=O)c(C(c3nnnn3Cc3ccccc3)N3CCCc4ccccc43)cc2c1 (centres undefined) | 66.4* | . | . | . | 14.7
COc1cc(C2SCCCCCCCCCCSC(c3ccc(O)c(OC)c3)SCCCCCCCCCCS2)ccc1O (centres undefined) | 13.9 | . | . | . | 41.2*
Nc1ncnc2c1ncn2C1CCCO1 (centres undefined) | -48.1 | . | . | . | 23.6
Cc1ccc2c(c1)C1CN(C)CCC1N2C(=O)c1ccc(Cl)c(S(=O)(=O)N2CCOCC2)c1 (centres undefined) | -40.4 | -20.0 | i | 7.0 | 10.3
CC(/C=C/c1ccc2c(c1)OCO2)=N\NC(=O)C(O)c1ccccc1 (centres undefined) | -34.0 | -0.5 | i | 4.5 | 11.3
CCOC(=O)CSC1=NC(=O)/C(=C\c2ccc(OC(C)=O)cc2)S1 | -39.5 | -7.1 | i | -20.4 | 53.4*
Cc1ccc(C(=O)c2c(C)oc3c2C(=O)C(=O)c2ccccc2-3)cc1 | -47.7 | 5.5 | i | . | 55.5*
CN(C1=C(N2CCCCC2)C(=O)c2ccccc2C1=O)c1ccccc1 | 63.5* | -25.4 | i | . | 7.2
N#CCSc1ncnc2ccccc12 | 8.7 | -13.0 | i | . | 5.0
Cc1ccc(C(=O)Nc2cc(Cl)ccc2N2CCCCC2)s1 | 62.4* | -6.5 | i | -2.0 | 11.7
Cn1cc(Br)c(C(=O)Nc2sc3c(c2C(N)=O)CCC3)n1 | -26.2 | -24.3 | i | -4.6 | 39.9*
COc1cccc(C2=NOC(C(=O)N3CCc4ccccc4C3)C2)c1 (centres undefined) | -32.6 | -7.5 | i | . | 5.5
Cc1cnc(NC(=O)c2nn(C)cc2[N+](=O)[O-])s1 | -36.7 | -25.7 | i | -15.7 | 46.2*
Cc1c(Cl)cccc1NC(=O)C[C@H]1Sc2ccccc2NC1=O | -44.0 | . | . | . | 59.9*
Cc1ccc2[nH]c(=O)c(CN(Cc3ccc4c(c3)OCO4)Cc3nnnn3C3CCCC3)cc2c1 | 28.6 | -8.0 | . | . | .
CCOC(=O)C1=C(O)C(=O)NC(c2ccccc2)=C(OC2CCCCC2)C1 | 20.8 | -9.4 | i | -2.7 | 9.7
CN1CCN(c2ccc3nc(-c4ccc5nc(-c6ccc(O)cc6)[nH]c5c4)[nH]c3c2)CC1 | 27.7 | . | . | . | 48.8*
COc1cccc(-n2nnc3c(=O)n(Cc4ccc(Cl)cc4)cnc32)c1 | 19.5 | -20.3 | i | 1.5 | 5.5
C/C(N[O-])=C(\C)[N+]([O-])=[Rh][Cl].CC(=N\[O-])/C(C)=N/[O-].NC(N)=[SH+] | 25.7 | . | . | . | 48.8*
CC(=O)Nc1ccc(S(=O)(=O)N2CCN(c3cc(C)ccc3C)CC2)cc1 | -4.2 | -32.6 | i | . | 10.1
O=C(O)C1(c2ccccc2)CCN(S(=O)(=O)c2ccc(Cl)cc2)CC1 | . | . | . | 23.6 | .
SMILES | EP2 modulator | Furin inh | HSV replic up | Pf gamet viab | PGE2 EP2 inh
COc1ccc(OC)c(NC(=O)CSc2nc(C3CCCCC3)nc3ccccc23)c1 | 60.9* | . | . | . | 12.8
CCOC(=O)c1c(-c2ccc(C)c(C)c2)csc1NC(=O)COC | 92.9* | . | . | . | 9.0
Cc1ccc(OCc2nn3c(-c4ccco4)nnc3s2)cc1 | 63.1* | -16.6 | i | 15.4 | 6.1
C=CCNC(=S)Nc1ccc(C)cc1[N+](=O)[O-] | -21.7 | -22.2 | i | 15.3 | 2.0
CCCCOC(=O)C1CCC[C@@H](C)N1 (some centres undefined) | 23.3 | -13.2 | i | 21.9 | 8.4
C[N+]1(CCC(=O)c2ccco2)CC2CCC(CC2)C1 (centres undefined) | 15.1 | . | . | . | 45.2*
Nc1ncnc2c1ncn2[C@@H]1O[C@H](CO)[C@@H](O)[C@H]1O | 30.3 | -21.6 | i | . | 13.4
Brc1cc2c(cc1/C=N/Nc1nc3ccccc3s1)OCO2 | -28.2 | -24.8 | i | -0.2 | 41.1*
Fc1ccc(-c2cc3nc4c(c(N5CCOCC5)n3n2)CCCC4)cc1 | 74.2*! | -12.6 | i | -62.7 | 7.6
COc1ccc(NC(=S)Nc2cnc3ccccc3c2)c(OC)c1 | -64.1 | -22.2 | i | 11.9 | 43.9*
CC1CCCCN1CC(=O)Nc1ccccc1Sc1ccccc1 (centres undefined) | 62.3* | -26.6 | i | -25.5 | 11.8
COc1ccccc1NC(=O)c1sc(NC(=O)COc2ccccc2)c(C#N)c1C | 65.6* | . | . | . | 12.6
OC[C@@H]1O[C@H](n2cnc3c(/C=C(\O)c4ccccc4)ncnc32)[C@H](O)[C@H]1O | 6.5 | . | . | . | 45.0*
Cc1cc(C)c2cc(C(c3nnnn3C3CCCCC3)N3CCCc4ccccc43)c(=O)[nH]c2c1 (centres undefined) | 71.4* | . | . | . | 7.9
O=C(NCC1(c2ccccc2)CCCC1)C(=O)NCC1(c2ccccc2)CCCC1 | 18.8 | -11.3 | i | -6.2 | 2.1
COc1ccc(CCC(=O)O)c(O)c1 | 25.0 | -33.6 | i | . | 15.2
COc1ccc(NC(=O)CSc2ccc3c(c2)OCCO3)cc1OC | -6.8 | -10.7 | i | 28.5 | 9.1
O=C1C=C(c2ccccc2)C(=O)N1Nc1ccccc1 | -41.9 | -20.7 | i | -40.3 | 83.7*
Cc1n[nH]c(C)c1Cc1c(F)cccc1Cl | 86.5* | -20.3 | i | -6.0 | -2.3
COc1cc(C(=O)Oc2ccc3c(c2)OCC3=O)cc(OC)c1OC | -1.3 | 0.0 | i | . | 10.8
CCOC(=O)C1=C(N)OC2=C(C(=O)CC(C)(C)C2)C1c1ccc(C)s1 (centres undefined) | 38.0 | -22.2 | i | -12.9 | 4.4
COc1cc(OC)c(C2SCCCS2)cc1OC | 27.0 | -16.6 | i | 13.1 | 10.4
Cn1cc([N+](=O)[O-])c(C(=O)Nc2nc(-c3ccc(Cl)cc3)cs2)n1 | -41.8 | -14.6 | i | 9.8 | 75.4*
O=C(NCCCc1ccccc1)C1CCN(c2nnc(-n3cccc3)s2)CC1 | -4.6 | -9.1 | i | . | 11.6
CCC(c1nnnn1C(C)(C)C)N(CCc1ccccc1C)Cc1cc2cc(C)ccc2[nH]c1=O (centres undefined) | 64.9* | . | . | . | 16.1
SMILES | EP2 modulator | Furin inh | HSV replic up | Pf gamet viab | PGE2 EP2 inh
CCC(c1nnnn1C(C)(C)C)N(CCc1ccccc1)Cc1cc2cc(C)c(C)cc2[nH]c1=O (centres undefined) | 15.4 | . | . | . | 6.7
CN(C)CCCN1c2ccc3ccccc3c2Sc2cccc(Cl)c21 | -19.7 | . | . | . | 49.0*
COc1cc(S(=O)(=O)NC(C)C)ccc1Cl | 30.7 | -12.0 | i | . | 7.4
Cc1nnc(N2C(=O)C(O)=C(C(=O)c3ccco3)C2c2ccc(F)cc2)s1 (centres undefined) | 20.4 | -7.6 | i | . | 17.3
COC(=O)c1ccc2c(=O)n(CC3CCCO3)c(SCC(=O)Nc3ccc(OC)cc3OC)nc2c1 (centres undefined) | -5.7 | -16.4 | i | -5.1 | 2.5
CN(C)c1ccc(NC(=O)CSc2nc(N)c(C(=O)Nc3ccc(N(C)C)cc3)s2)cc1 | -43.2 | -10.4 | i | . | 41.2*
COc1ccc(C(=O)Oc2ccc(/C=N/O)cc2)cc1 | 7.1 | -17.1 | i | 39.9* | 7.0
CCC(C)(C)n1nnnc1C(C(C)C)N(Cc1ccccc1)Cc1cc2cc(C)ccc2[nH]c1=O (centres undefined) | 79.6* | . | . | . | 14.3
